An excerpt weighted towards active compounds, which were near 2.4% of everything screened.
M1 PAM parental: nonselective calcium activators in parental CHO-K1 cells, primary screen, counter-screen for M1 PAM project, cell-based, Fluo-8 calcium fluorescence, full deck, 1536-well. ATP EC20; 0% at ATP EC20, 100% at ATP max. activation, % at 3 µM. actives 0.02% (n = 360,000). AID 602247, 2012;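 active means activation above the run cutoff, the mean activation of all test compounds plus 3 SD, cut at about 40% in these data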;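 further: peak over basal fluorescence ratio in a 140 s read after ATP addition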
M1 ag: human M1 muscarinic receptor agonists, primary screen, Fluo-8 calcium fluorescence, CHO-K1 cells, HTS | actives 0.33% (n = 360,000) | activation, % at 3 µM | CHO-K1 hM1, agonist mode; 0% DMSO, 100% acetylcholine EC100 | Muscarinic acetylcholine receptor M1 (Homo sapiens), P11229;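 active means activation above the run's mean compound activation plus 3 SD, cut at about 16% in these data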;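 further: peak over basal fluorescence ratio within a 140 s kinetic read after compound addition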
Target sequence (P11229 whole entry, looked up): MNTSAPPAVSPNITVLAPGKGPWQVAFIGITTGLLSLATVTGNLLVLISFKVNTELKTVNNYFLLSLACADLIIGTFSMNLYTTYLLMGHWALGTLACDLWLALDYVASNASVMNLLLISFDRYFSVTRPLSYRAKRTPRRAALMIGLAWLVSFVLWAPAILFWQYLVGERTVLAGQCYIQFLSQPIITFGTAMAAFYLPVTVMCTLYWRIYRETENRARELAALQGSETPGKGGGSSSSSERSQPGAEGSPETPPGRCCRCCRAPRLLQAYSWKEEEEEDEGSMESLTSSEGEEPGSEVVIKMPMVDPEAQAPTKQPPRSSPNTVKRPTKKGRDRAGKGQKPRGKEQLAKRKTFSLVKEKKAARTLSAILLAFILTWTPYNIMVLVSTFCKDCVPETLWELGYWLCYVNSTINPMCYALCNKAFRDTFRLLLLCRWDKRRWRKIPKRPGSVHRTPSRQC
M1 antag: human M1 muscarinic receptor antagonists, primary screen, CHO-K1 cells, Fluo-8 calcium fluorescence, 1536-well | Muscarinic acetylcholine receptor M1 (Homo sapiens), P11229 | CHO-K1 hM1, ACh EC80 antagonist | inhibition, % at 3 µM | actives 1.3% (n = 360,000);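 active means percent inhibition above its own plate's cutoff, namely the mean of that plate's compound wells plus 3 SD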;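 further: peak over basal fluorescence ratio during 140 s after agonist addition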
CHO-K1 Ca ag: counter-screen for M1 agonists: effect in parental CHO-K1 cells | Fluo-8 calcium fluorescence; scaled to maximal ATP response, vehicle zero | activation, % at 3 µM | actives 0.48% (n = 360,000); in the data active means activation above about 15%;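 further: untransfected CHO-K1 host cells lacking M1 receptor as counterscreen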
CHRM1 PAM: human M1 muscarinic receptor positive allosteric modulators, primary screen, CHO-K1 cells, Fluo-8 calcium fluorescence, 1536-well | CHO-K1 hM1, ACh EC20; 0% = ACh EC20, 100% = maximal ACh | actives 0.088% (n = 360,000) | Muscarinic acetylcholine receptor M1 (Homo sapiens), P11229 | AID 588819, 2011 | activation, % at 3 µM; in the data active means activation above about 19%, passing the limit was not always enough
CHO-K1 Ca antag: M1 antagonist counterscreen hit in parental CHO-K1 cells | ATP-induced calcium, Fluo-8 fluorescence | inhibition, % at 3 µM | actives 0.6% (n = 360,000) | AID 602250;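 active means inhibition above a per-plate cutoff, the plate's mean sample inhibition plus 3 SD, cut at about 24% in these data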
Each line names hits and unclear results; the compound was inactive in the other large screens; ! = not confirmed by another sample.

CC(C)[C@H](NC(=O)c1cccc(S(=O)(=O)N2CCOCC2)c1)C(=O)OCC(=O)Nc1cccc(Br)c1	M1 ag 19
C=CCN(C(=O)c1csnn1)C(C(=O)NCc1ccc(F)cc1)c1sccc1C (stereo not drawn)	none
CCOC(=O)c1cc(-c2ccc(F)cc2)n(CC(=O)N2CCCC2)c1C	CHO-K1 Ca ag 15
O=C(NCc1ccc(F)cc1)C1(S(=O)(=O)c2ccc(Cl)cc2)CC1	none
O=C(CNC(=O)c1ccc(S(=O)(=O)N2CCCC2)cc1)N/N=C/c1ccc(Cl)cc1	none
O=C(c1ccc([N+](=O)[O-])o1)N(Cc1nnc(-c2ccccc2Cl)o1)C1CC1	M1 antag 27.1
COc1cccc2sc3ccc(C#CC4(O)CCCCC4)cc3c(=O)c12	M1 antag 41
Cc1cccc(CSCCNC(=O)c2ccc(N(C)S(=O)(=O)c3ccccc3)cc2)c1	none
Cn1c(/C(C#N)=C/c2ccc(-c3ccc(S(N)(=O)=O)cc3)o2)nc2ccccc21	CHO-K1 Ca ag 22
O=c1[nH]c2ccc(N/C(=N/S(=O)(=O)c3ccccc3)c3ccccc3)cc2[nH]1	CHO-K1 Ca antag 27.3
Cc1nc2c(OCc3cc(Cl)cc(Cl)c3)cccn2c1N(C)C(=O)CCC1CCCC1	M1 antag 38
Cc1nc2c(OCC(=O)c3ccc(F)cc3)cccn2c1N(C)Cc1cccs1	none
CCC(Cc1ccccc1)NS(=O)(=O)c1ccc2c(c1)NC(=O)CO2 (stereo not drawn)	none
CCN=C1SC(CC(=O)Nc2ccccc2)C(=O)N1CC (stereo not drawn)	M1 antag 29!
O=S(=O)(Nc1nc2ccccc2nc1NCC1CCCO1)c1cc(Cl)ccc1Cl (stereo not drawn)	none
O=C(NC1CCCC1)c1cc(COc2ccc3ncccc3c2)on1	M1 antag 31
O=C(CSCC(=O)N1CCCCC1)Nc1nc(-c2ccc(Cl)s2)cs1	M1 antag 31
CC(=O)c1ccc(OCc2cc(C(=O)N3CCCCC3c3cccnc3)no2)cc1 (stereo not drawn)	CHO-K1 Ca ag 16
COc1ccc(S(=O)(=O)CC(=O)c2cc3cc(Br)ccc3oc2=O)cc1	none
Cc1ccc(C#CC[N+](C)(C)CC#Cc2ccccc2)cc1	M1 antag 30
CCN(CC)S(=O)(=O)c1cccc(NC(=O)CNc2cccc(S(=O)(=O)N3CCCC3)c2)c1	M1 antag 41.6, CHO-K1 Ca antag 31.9
Cc1cccc(C(C)(C)C)c1OCCCCN1CCCC1	M1 ag 16
O=C(OCCC12CC3CC(CC(C3)C1)C2)c1ccc(NCc2cc(O)ccc2O)cc1	CHRM1 PAM 35
CN(C(=O)CCCN1C(=O)c2ccccc2C1=O)C1CCCCC1	none
CCCc1cc(=O)c2ccc(OC/C(C)=N/O)cc2o1	none
COc1cc(OC)cc(C(=O)NNC(=O)C(=O)Nc2cc(OC)c(Cl)cc2OC)c1	none
Cc1nn(C)cc1CN1CCCC(C(=O)c2ccc(-c3ccccc3)c(F)c2)C1 (stereo not drawn)	M1 antag 52, CHO-K1 Ca ag 26
O=C(CN1C(=O)COc2ccccc21)c1ccc(Cl)cc1	CHO-K1 Ca antag 30.2
O=[N+]([O-])c1ccc(S(=O)(=O)NCCc2cn3ccccc3n2)cc1	CHRM1 PAM 28
Cc1ccccc1OCc1nc2ccccc2c(=O)n1/N=C/c1cn[nH]c1-c1ccccc1	M1 antag 29
CC(CC(=O)N(C)c1c(N)n(Cc2ccccc2)c(=O)[nH]c1=O)c1ccccc1 (stereo not drawn)	M1 antag 28
COc1ccc(NC(=O)CN2C(=O)NC(C)(C3CC3)C2=O)c(OC)c1 (stereo not drawn)	none
O=C(O)c1cc(Cl)n[nH]c1=O	none
O=C1NC(c2ccccc2)CCO1 (stereo not drawn)	CHRM1 PAM 29.3
O=C(O)C(=Cc1cccc([N+](=O)[O-])c1)c1ccccc1	none

Compound activity deposited in PubChem by The Scripps Research Institute Molecular Screening Center.
